For some of these results: Measured potencies and affinities stand elsewhere.
Experiments:
Parameters in all cases: scale not given: direction of the effect not stated beside the values
[1] = target: Protein translocase subunit SecA (Escherichia coli (strain K12)) (UniProt P10408); assay: Assay to Identify E. coli SecA ATPase Inhibitors; assay type: functional; details: 30 µM
[2] = target: T1, Ubiquitin-activating enzyme e1, putative (Leishmania donovani (strain BPK282A1)) (UniProt E9BSI1); assay: Leishmania donovani Ubiquitin Activating Enzyme (LdE1); assay type: functional; details: 30 µM
T1 sequence (whole entry): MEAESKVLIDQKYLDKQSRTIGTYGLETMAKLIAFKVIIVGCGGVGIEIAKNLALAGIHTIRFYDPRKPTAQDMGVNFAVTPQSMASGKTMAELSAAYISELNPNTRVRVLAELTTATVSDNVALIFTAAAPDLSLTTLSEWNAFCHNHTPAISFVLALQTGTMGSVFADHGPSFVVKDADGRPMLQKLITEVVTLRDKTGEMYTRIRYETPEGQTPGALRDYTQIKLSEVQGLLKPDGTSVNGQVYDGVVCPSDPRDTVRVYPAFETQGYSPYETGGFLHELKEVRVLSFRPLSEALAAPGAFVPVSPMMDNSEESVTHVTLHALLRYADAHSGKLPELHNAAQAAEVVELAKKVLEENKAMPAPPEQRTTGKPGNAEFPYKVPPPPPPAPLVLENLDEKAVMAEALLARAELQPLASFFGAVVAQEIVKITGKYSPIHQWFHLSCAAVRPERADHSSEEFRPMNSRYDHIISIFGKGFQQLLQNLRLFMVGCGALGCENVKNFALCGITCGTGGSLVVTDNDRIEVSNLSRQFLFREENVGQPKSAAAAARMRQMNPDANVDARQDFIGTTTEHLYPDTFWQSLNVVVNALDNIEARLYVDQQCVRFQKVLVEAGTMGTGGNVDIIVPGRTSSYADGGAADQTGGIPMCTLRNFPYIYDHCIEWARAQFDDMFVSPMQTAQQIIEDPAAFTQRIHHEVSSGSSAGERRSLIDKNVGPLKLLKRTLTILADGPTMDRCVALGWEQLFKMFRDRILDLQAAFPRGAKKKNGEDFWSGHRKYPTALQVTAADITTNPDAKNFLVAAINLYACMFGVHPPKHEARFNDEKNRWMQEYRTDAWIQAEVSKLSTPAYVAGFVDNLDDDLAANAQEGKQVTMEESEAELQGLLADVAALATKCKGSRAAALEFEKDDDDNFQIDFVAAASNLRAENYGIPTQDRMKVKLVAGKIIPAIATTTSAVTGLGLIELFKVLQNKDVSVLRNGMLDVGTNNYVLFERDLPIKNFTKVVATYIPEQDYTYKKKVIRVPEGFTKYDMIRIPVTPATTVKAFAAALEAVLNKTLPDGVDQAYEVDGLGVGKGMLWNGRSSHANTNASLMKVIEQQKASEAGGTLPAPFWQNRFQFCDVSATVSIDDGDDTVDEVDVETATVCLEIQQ

[3] = target: AMP-activated protein kinase, AMPK (Homo sapiens) (UniProt P54646+O43741+P54619+Q9UGJ0+Q9Y478+Q13131+Q9UGI9); assay: AMP-dependent Kinase enzyme assay. An in vitro enzyme assay that detects ADP turnover that is directly proportional to AMPK activity. This uses naive AMPK that is activated during the assay with MK-8722; assay type: functional; details: 30 µM
[4] = target: Sialic acid-binding Ig-like lectin 9 (Homo sapiens) (UniProt Q9Y336); assay: Hs-Siglec9 ALPHAscreen SOP 20170721; details: 10 µM
Trypanosoma cruzi = assay: Trypanosoma cruzi phosphomannomutase and mannose-1-phosphate guanylyltransferase assay; assay type: functional; details: 10 µM
[5] = target: T2, Arginase-2, mitochondrial (Homo sapiens) (UniProt P78540); assay: in vitro enzyme assay to detect the production of urea directly proportional to the activity of Arginase II; assay type: functional; details: 33.3 µM; also: in the data most compounds retested in dose-response had high values
T2 sequence (whole entry): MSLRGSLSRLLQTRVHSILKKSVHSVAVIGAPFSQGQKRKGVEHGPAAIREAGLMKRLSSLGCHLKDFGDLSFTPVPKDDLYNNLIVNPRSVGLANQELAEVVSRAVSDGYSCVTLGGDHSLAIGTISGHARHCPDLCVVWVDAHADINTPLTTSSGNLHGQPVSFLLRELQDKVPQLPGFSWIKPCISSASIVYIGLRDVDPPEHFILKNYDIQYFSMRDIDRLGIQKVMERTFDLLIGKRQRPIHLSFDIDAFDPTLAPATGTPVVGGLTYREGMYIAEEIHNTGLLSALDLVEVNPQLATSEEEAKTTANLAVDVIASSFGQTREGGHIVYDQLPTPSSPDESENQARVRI

[6] = target: T3, Proteasome subunit beta (Trypanosoma cruzi) (UniProt O96673); assay: Trypanosoma cruzi proteasome chymotrypsin-like activity (TcProtChymo) assay.; also: in the data most compounds retested in dose-response had high values; assay type: functional; details: 9.37 µM
T3 sequence (whole entry): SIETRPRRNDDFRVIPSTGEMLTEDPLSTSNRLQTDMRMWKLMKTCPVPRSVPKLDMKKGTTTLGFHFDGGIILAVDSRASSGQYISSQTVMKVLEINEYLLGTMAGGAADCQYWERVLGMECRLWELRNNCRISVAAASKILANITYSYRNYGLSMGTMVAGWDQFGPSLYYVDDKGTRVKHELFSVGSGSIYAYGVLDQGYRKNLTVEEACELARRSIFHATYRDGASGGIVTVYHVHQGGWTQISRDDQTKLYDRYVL

Homo sapiens = organism: Homo sapiens; assay: To identify inhibition of the IFN signalling (Jak-Stat) pathway via expression of an eGFP reporter gene under the control of an IFN-stimulated response element (ISRE) containing MxA promoter.; assay type: functional; details: 30 µM
[7] = target: T4, Tyrosyl-tRNA synthetase, putative (Trypanosoma cruzi (strain CL Brener)) (UniProt Q4DSP6); assay: Trypanosoma cruzi tyrosyl tRNA synthetase (TcYRS) _High Tyrosine SOP; assay type: functional; details: 30 µM; also: in the data most compounds retested in dose-response had high values
T4 sequence (whole entry): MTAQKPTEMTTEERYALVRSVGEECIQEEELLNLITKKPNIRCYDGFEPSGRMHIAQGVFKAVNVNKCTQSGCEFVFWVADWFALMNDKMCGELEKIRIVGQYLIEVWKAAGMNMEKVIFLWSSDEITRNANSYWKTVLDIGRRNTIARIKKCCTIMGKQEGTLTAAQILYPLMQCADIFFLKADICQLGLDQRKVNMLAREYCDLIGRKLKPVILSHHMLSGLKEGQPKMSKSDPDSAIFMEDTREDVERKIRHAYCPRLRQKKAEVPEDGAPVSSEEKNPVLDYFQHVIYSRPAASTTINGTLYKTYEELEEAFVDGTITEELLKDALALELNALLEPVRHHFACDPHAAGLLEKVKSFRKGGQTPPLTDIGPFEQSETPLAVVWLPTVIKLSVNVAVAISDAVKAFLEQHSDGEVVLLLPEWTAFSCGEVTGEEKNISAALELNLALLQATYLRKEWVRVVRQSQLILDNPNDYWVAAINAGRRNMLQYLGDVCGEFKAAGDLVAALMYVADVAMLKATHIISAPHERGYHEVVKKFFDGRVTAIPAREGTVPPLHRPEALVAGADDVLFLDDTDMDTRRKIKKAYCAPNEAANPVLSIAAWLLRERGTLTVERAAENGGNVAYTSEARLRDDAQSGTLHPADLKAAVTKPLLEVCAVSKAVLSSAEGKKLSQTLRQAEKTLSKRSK

[8] = target: T4, Tyrosyl-tRNA synthetase, putative (Trypanosoma cruzi (strain CL Brener)); assay: Trypanosoma cruzi tyrosyl tRNA synthetase (TcYRS) SOP; assay type: functional; details: 30 µM
[9] = target: Chromo domain-containing protein 1 (Saccharomyces cerevisiae (strain ATCC 204508 / S288c) (Baker's yeast)) (UniProt P32657); assay: ScCHD-1 Enzyme Inhibition Assay; assay type: functional; details: 30 µM; also: in the data most compounds retested in dose-response had high values
Sequence of Chromo domain-containing protein 1 (Saccharomyces cerevisiae (strain ATCC 204508 / S288c) (Baker's yeast)) (P32657 whole entry, the tested form may be a part): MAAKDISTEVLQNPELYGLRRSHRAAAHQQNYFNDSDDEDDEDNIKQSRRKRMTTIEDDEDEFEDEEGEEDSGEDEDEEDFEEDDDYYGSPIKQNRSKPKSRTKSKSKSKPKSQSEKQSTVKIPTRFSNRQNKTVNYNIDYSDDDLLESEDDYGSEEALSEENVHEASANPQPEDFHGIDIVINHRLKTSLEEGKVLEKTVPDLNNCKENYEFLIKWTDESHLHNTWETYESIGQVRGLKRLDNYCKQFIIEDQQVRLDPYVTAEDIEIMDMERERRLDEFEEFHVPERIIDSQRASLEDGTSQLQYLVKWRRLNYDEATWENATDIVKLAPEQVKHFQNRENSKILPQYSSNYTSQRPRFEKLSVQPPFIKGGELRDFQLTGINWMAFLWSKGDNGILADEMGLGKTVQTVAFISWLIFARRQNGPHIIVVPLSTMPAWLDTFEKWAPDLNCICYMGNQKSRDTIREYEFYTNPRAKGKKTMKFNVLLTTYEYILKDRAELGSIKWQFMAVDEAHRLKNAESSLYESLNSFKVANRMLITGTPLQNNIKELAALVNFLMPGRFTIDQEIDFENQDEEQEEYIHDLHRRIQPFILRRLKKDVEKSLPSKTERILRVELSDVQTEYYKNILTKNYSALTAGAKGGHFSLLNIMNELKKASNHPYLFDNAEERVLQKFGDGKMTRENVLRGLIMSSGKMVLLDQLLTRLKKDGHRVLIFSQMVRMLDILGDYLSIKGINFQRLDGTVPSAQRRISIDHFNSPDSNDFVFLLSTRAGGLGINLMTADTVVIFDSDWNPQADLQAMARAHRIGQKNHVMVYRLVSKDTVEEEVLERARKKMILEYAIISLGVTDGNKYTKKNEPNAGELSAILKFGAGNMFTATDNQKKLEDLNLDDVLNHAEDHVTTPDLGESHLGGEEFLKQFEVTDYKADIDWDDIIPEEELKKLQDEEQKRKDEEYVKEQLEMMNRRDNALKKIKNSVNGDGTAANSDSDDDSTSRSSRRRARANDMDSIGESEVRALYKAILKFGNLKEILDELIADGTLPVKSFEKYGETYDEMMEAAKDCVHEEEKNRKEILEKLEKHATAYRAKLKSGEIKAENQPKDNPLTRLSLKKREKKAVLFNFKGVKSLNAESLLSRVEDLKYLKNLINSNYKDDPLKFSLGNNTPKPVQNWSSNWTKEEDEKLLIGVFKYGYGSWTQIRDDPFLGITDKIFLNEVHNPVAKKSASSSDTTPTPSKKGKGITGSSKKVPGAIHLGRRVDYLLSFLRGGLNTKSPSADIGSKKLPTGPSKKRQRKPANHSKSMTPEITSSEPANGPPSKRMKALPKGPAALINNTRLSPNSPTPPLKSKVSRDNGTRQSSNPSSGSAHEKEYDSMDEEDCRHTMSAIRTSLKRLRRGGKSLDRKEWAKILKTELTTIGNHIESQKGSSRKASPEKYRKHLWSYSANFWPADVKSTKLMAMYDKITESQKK

Sequence of Sialic acid-binding Ig-like lectin 9 (Homo sapiens) (Q9Y336 whole entry): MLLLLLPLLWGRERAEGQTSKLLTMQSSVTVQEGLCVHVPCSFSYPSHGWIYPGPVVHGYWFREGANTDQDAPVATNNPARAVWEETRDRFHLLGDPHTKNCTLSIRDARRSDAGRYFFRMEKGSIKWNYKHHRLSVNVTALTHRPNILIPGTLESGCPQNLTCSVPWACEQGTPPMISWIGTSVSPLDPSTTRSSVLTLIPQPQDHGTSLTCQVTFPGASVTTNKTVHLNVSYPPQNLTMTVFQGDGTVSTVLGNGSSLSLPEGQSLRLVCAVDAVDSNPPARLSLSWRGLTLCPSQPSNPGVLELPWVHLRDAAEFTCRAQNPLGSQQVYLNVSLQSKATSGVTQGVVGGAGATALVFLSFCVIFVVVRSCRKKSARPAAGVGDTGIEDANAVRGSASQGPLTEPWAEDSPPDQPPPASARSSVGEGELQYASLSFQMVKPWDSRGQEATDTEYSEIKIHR
Sequence of Protein translocase subunit SecA (Escherichia coli (strain K12)) (P10408 whole entry): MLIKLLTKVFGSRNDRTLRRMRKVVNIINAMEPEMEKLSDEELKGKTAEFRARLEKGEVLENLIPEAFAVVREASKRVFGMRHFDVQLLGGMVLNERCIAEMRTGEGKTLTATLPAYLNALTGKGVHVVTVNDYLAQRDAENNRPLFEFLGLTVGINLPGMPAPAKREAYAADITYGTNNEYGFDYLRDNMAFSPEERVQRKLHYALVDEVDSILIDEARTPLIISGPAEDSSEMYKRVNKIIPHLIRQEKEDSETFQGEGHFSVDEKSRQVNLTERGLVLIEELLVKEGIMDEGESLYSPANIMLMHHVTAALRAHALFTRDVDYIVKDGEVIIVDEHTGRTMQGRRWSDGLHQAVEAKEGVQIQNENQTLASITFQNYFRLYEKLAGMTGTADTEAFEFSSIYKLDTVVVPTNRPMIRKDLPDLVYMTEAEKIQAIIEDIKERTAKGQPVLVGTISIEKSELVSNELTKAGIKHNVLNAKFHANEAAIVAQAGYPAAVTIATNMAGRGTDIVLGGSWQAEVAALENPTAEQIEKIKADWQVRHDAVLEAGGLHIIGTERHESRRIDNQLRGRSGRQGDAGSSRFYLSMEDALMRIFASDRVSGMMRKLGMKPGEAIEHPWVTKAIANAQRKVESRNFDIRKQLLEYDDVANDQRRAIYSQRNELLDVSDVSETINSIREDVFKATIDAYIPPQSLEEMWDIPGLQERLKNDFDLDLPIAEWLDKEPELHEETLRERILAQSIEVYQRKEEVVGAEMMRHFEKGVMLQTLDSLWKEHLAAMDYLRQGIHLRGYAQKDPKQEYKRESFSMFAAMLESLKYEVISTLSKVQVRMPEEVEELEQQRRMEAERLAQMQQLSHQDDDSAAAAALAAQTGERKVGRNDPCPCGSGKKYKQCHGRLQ

| SMILES | Percent Effect [1] | Percent Effect [2] | Percent Effect [3] | Percent Effect [4] | Percent Effect (Trypanosoma cruzi) | Percent Effect [5] | Percent Effect [6] | Percent Effect (Homo sapiens) | Percent Effect [7] | Percent Effect [8] | Percent Effect [9] |
| --- | --- | --- | --- | --- | --- | --- | --- | --- | --- | --- | --- |
| CCOCC1CN(S(C)(=O)=O)Cc2ncn(CC3CC3)c21 (stereo not given) | -2.41% | 13.5% | -8.53% | 6.97% | 3.81% | -1.24% | 5.58% | -4.29% | 6.45% | 13.6% | -6.43% |
| CCn1nc(CC(C)C)cc1C(=O)NCCCOC | -2.12% | 6.94% | 0.357% | 4.91% | 0.291% | 4.86% | 15.8% | 3.12% | 5.26% | 7.69% | 0.96% |
| Cn1cc(N2CCC3(CCN(S(=O)(=O)C4CC4)C3)C2=O)cn1 (stereo not given) | -2.28% | -2.67% | 0.251% | 0.236% | 2.32% | -37.5% | 8.55% | 0.388% | 1.04% | 5% | -4.63% |
| Cc1noc(C)c1CN1CC[C@H]2OCC[C@@H](C(=O)NCC3CC3)[C@@H]2C1 | -4.39% | 2.67% | 1.83% | 6.75% | -1.54% | -25.3% | 8.21% | -17.4% | 0% | 12.5% | -5.06% |
| CCN1CCN(C(=O)c2cnn(-c3ccccc3Cl)c2)CC1 | -4.44% | 5.41% | -8.79% | 9.91% | -2.36% | -1.6% | 1.62% | 10.3% | 10.3% | 13.6% | -7.79% |
| N#Cc1ccc(OCCCN2CCc3cncnc3C2)cc1 | -5.04% | 5.06% | -14.8% | 5.6% | -3.68% | -3.04% | -6.14% | 18.3% | -0.493% | 11.4% | -4.55% |
| CSc1ncccc1C(=O)N1C[C@H]2CC[C@@H]1CN(c1cnccn1)C2 | -6.82% | 7.79% | 4.77% | 7.96% | -3.44% | -29% | 10.5% | -1.66% | 5.38% | 8.64% | 0.924% |
| Cc1nnc(Nc2cccc(C3CCN(CCO)CC3)n2)s1 | -1.13% | 13.3% | 4.79% | -2.96% | 1.38% | 1.63% | 4.85% | 11.5% | 6.38% | 14.1% | -3.37% |
| CC(C(N)=O)S(=O)(=O)Cc1cc(Cl)c2c(c1)OCO2 (stereo not given) | -0.171% | 15.8% | 1.18% | -10.6% | -3.83% | 7.91% | 6.51% | 7.44% | 5.42% | 13.6% | -7.99% |
| COc1ccc(C(=O)N(Cc2cnn(C)c2)C(C)C)cc1Br | -4.7% | 0% | -7.42% | 8.74% | 6.44% | -2.52% | -1.61% | -4.21% | 2.46% | 11.1% | -4.6% |
| Cc1ncc(CN(C)C2CCCN(Cc3noc(C4CC4)n3)C2)s1 (stereo not given) | -3.21% | 5.26% | -3.55% | 4.27% | 7.52% | -0.766% | 8.02% | 14.3% | 2.45% | 12.2% | -9.03% |
| Cc1csc(N2CCN(C(=O)CCn3cncn3)CC2)n1 | -2.99% | 17.7% | -7.64% | 11.1% | 0.472% | 4.18% | 6.31% | -0.236% | 8.37% | 21.5% | -6.07% |
| COCCOCC(=O)Nc1ccc(Br)cc1F | -4.21% | 10.5% | -1.83% | 4.08% | 3.8% | -5.92% | 1.63% | 9.23% | 1.06% | 7.79% | -2.27% |
| CN(CCCNC(=O)N1CCCC1c1ccsc1)c1ccccn1 (stereo not given) | -0.565% | 28.6% | -13.6% | -0.894% | 1.5% | 3.92% | 12.5% | 25.5% | 9.71% | 19.5% | -10.5% |
| OCc1ccc(Cl)c(NCc2cccnc2)c1 | -4.1% | 0% | -0.207% | -4.73% | -1.85% | 2.37% | 2.01% | -2.65% | 0% | -5.2% | -6.29% |
| CCc1cnc2c(c1Nc1ccc(OC)cc1)c(=O)n(C)c(=O)n2C | -1.52% | 18.2% | 0.437% | -14.7% | 2.66% | -41.9% | 8.88% | 11.4% | 4.23% | 8.97% | -11.2% |
| COc1cccc(-n2c(C)cc(C(=O)O)c2C)c1 | -4.92% | 20.2% | -3.83% | -8.51% | -6.52% | 2.28% | 10.7% | 31.6% | -0.493% | 3.8% | -2.26% |
| CC(C1CC1)N(C(=O)NCCCn1nc2ccccn2c1=O)C1CC1 (stereo not given) | -5.32% | 16.4% | -9.44% | 24% | 3.13% | 20.9% | 15.3% | 1.6% | 4.3% | 15% | -6.77% |
| O=C(C1COCCO1)N1CCN(Cc2ccc3c(c2)CCO3)CC1 (stereo not given) | -1.12% | -5.26% | -0.262% | 5.55% | 1.21% | -2.52% | -0.0846% | -4.94% | 3.45% | 3.7% | -2.12% |
| COCc1nc2n(n1)CCCC2Nc1nc(C2CC2)ns1 (stereo not given) | -2.6% | 5.33% | -1.82% | 23.5% | 2.82% | 16.1% | 13.6% | -2.26% | 4.92% | 13.6% | -5.92% |
